A selection: hits, their analogues and other compounds. The true share with any hit is near 10%.
NIH3T3 tox: NIH 3T3 cell cytotoxicity; NIH 3T3 viability, CellTiter-Glo ATP luminescence, 48-72 h; Potency, µM (top dose mostly 96.7 µM), usual class: inhibitors; hit rate 4.3% among 94,000; AID 1345082; note: nearly all actives have a fitted effect of over 55% in size
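Viability of NIH 3T3 cells after 48 or 72 hr compound treatment at 37 °C was assessed by CellTiter-Glo, with luminescence imaged following a 10 min room-temperature step.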
HEK cytotox: cytotoxic compounds in HEK 293 cells; Potency, µM (doses to about 115 µM), hits mostly inhibitors; hit rate 6.6% among 94,000; HEK 293 viability, ATP luminescence (CellTiter-Glo), 48-72 h; note: nearly all actives have a fitted effect of over 60% in size
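ATP-coupled CellTiter-Glo luminescence served as viability read-out, recorded 10 min after reagent addition at room temperature. HEK 293 cells, 250 cells/well, had been incubated with pintool-transferred compound for 48 or 72 hr at 37 degree Celsius.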
FLuc inh: inhibitors of firefly (Photinus pyralis) luciferase. P08659. purified P. pyralis luciferase, luminescence, biochemical. Potency, µM (doses to about 115 µM), hits mostly inhibitors. hit rate 2.5% among 76,000; note: nearly all actives have a fitted effect of over 65% in size
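Inhibitors were tested against purified firefly luciferase in a biochemical, low-substrate format (both substrates at 10uM) and luminescence measured with a CCD imager.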
hNpr1 antagonist: human Npr1 receptor antagonism; Potency, µM (top dose mostly 46.3 µM), usual class: inhibitors; HEK293 hNpr1 GloSensor cGMP, ANP-stimulated luminescence; hit rate 1.6% among 76,000; calls by dose curve; note: nearly all actives have a fitted effect of over 60% in size
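HEK293 cells stably expressing human Npr1 and cGMP GloSensor pGS-40F, loaded 2 h with 2% GloSensor reagent, given compound 30 min at room temperature. Luminescence read before and 20 min after 0.1 nM hNppA.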
GPT2 inhibitor: blocks human glutamate pyruvate transaminase 2; Q8TD30; Recombinant GPT2, coupled pyruvate oxidase/HRP Amplex Red fluorescence; Potency, µM (doses to about 57.7 µM), actives largely listed as inhibitors; hit rate 0.25% among 100,000; note: nearly all actives have a fitted effect of over 60% in size
Target sequence (Q8TD30 whole entry, looked up): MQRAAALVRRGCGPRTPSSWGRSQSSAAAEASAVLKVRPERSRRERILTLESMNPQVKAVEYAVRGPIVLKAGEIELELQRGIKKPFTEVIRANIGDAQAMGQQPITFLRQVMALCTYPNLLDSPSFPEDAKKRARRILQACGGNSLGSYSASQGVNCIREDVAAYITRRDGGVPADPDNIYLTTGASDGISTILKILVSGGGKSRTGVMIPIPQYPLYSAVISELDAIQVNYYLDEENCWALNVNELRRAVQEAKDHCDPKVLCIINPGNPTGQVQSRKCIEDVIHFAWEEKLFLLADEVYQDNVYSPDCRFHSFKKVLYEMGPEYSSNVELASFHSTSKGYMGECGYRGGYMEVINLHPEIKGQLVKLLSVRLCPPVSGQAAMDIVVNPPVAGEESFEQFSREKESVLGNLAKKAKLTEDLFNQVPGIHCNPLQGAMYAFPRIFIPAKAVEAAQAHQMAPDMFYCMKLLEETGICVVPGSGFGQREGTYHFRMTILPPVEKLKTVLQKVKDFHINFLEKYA
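GPT2 10ng/uL, a-KG 250uM, L-Ala 2mM, HEPES pH7.5 + 0.0001% Tween; 30 min RT. Then Amplex mix (PO/HRP/ThPP), 30 min RT dark, fluorescence. AOA 50uM used as positive control.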
Hits are given with their value; 0 = inactive; ? = inconclusive; - = not tested or not shown. Unless noted, calls come from the whole dose curve; as a rule, active = well fitted curve in the direction sought with a large enough effect; inconclusive = small, poorly fitted or top-dose-only effect, or another doubt; inactive = no such curve, though single readings can be large; an effect the other way counts as inactive or inconclusive.

SMILES	NIH3T3 tox	HEK cytotox	FLuc inh	hNpr1 antagonist	GPT2 inhibitor
O=C(C1CCC1)N1CCC[C@H](n2c(=O)n(CC3CC3)c3cccnc32)C1	?	?	-	-	0
COC(=O)[C@@H]1Cc2c([nH]c3ccccc23)[C@H]2C[C@@H](NCCN3CCOCC3)C[C@@H](c3ccc(OC(F)(F)F)cc3)N21	22.4µM	25.1µM	0	0	0
O=C(NCc1cccnc1)c1ccc2c(c1)n(Cc1ccccc1)c(=O)c1ccnn12	0	0	0	0	0
COCCN1C(=O)c2ccccc2C(C(=O)Nc2nc3c(s2)CCC3)C12CCCC2 (centres undefined)	0	0	0	0	0
Cc1nn(-c2ccccc2)c2c1C(C1CC1)N(C1CN(C(=O)NC3CCCC3)C1)C2=O (centres undefined)	0	0	-	-	-
CCCCSCc1cc(C(=O)N2Cc3nnc(C)n3C(C)C2)oc1C (centres undefined)	0	0	0	0	0
O=C(Cc1ccc(Cl)cc1)Nc1cccc(-c2nnc3n2CCCC3)c1	?	50µM	0	0	?
O=C1Nc2ccccc2C2(CCN(C(=O)c3cccnc3)C2)O1 (centres undefined)	0	0	0	0	0
COc1ccc(-c2cccc(CN)c2)cc1	?	?	-	-	0
CCOc1ccc(-c2cc3c(=O)n(CCNC(=O)c4ccoc4)ccn3n2)cc1	0	45µM	20µM	0	0
O=C1c2c(nc(COc3cc(F)cc(F)c3)n2Cc2ccccc2)NCCN1Cc1ccccc1	25µM	25µM	0	0	0
Cc1ccccc1Cc1c(C)nc2c(C(=O)NCCc3noc(-c4ccncc4)n3)cnn2c1C	?	45µM	0	0	0
Cc1oc(C(O)c2ccccc2)nc1C(=O)Nc1ccc(C(=O)Nc2ccccc2)cc1 (centres undefined)	45µM	32µM	?	?	0
CN(C)c1cccc(-c2nc(N3CCOCC3)cc3c2CN(Cc2cnn(C)c2)C3=O)c1	45µM	?	0	0	0
Cc1cccc(-c2cccc(CN3CCC(NC(=O)C4CC4)CC3)c2)c1	?	?	-	-	0
Cc1ccc(C(=O)NC2CCCN(c3cc(-c4ccc(F)cc4)[nH]n3)C2)cn1 (centres undefined)	0	20µM	?	0	?
Cc1cc(CN2CCc3nc(C(C)C)nc(-c4ccc(Cl)cc4)c3CC2)no1	?	?	-	-	0
COc1ccccc1CNC(=O)CC1=C2CCCCC2N(C)C1=O (centres undefined)	0	0	0	0	0
Cc1cnc(Nc2ccc(OCCN3CCCC3)cc2)nc1Nc1cccc(S(=O)(=O)NC(C)(C)C)c1	-	-	-	-	0
Cc1ccccc1Nc1cnc2ccc(-n3ccnc3)nn12	?	?	0	0	?
CC(C)(Oc1nn(Cc2cccc(Cl)c2)c2ccccc12)C(=O)N1CCOCC1	?	89.1µM	0	?	0
COCc1ccc2c(c1)c(OC(C)(C)C(=O)NC1CC1)nn2CCC(C)C	?	?	0	?	0
COc1ccc(OC)c(S(=O)(=O)N2CCOCCNC(=O)[C@H]3CCCC[C@H]32)c1	0	0	0	0	0
Cc1ccc(C2Cn3nnc(C(=O)N4CCC(C(=O)NCc5ccco5)CC4)c3CO2)cc1 (centres undefined)	0	0	32µM	0	0
O=C(NCCn1ccn2nc(-c3ccc(F)cc3)cc2c1=O)c1ccoc1	?	50µM	?	0	0
SMILES	NIH3T3 tox	HEK cytotox	FLuc inh	hNpr1 antagonist	GPT2 inhibitor
c1ccc(CCN2CCNc3cc(-c4cn[nH]c4)ncc3C2)cc1	89µM	?	0	0	0
CCC(C)(C)C(=O)N1CCC2(CC1)CC(N(Cc1ccc(F)cc1)C1CC1)CCO2 (centres undefined)	?	45µM	0	0	0
Clc1ccccc1C1(c2ccnc(CC3CC3)n2)CCNCC1	79µM	?	0	0	0
O=C1CC2(CCN(S(=O)(=O)c3cccc4nsnc34)C2)C(=O)N1 (centres undefined)	0	0	0	0	0
CN1CCC(N2CC[C@H](c3nc4ccccc4[nH]3)C2)CC1	0	0	71µM	0	0
CC(C)C[C@@H]1N[C@H](C(=O)NCc2ccccc2)Cc2cn(Cc3ccncc3)c3cccc1c23	?	?	0	0	0
CC(=O)NCC(=O)NCC1CCN(c2cc(-c3ccc(Cl)cc3)[nH]n2)CC1	0	0	?	0	?
Cc1ccccc1-c1[nH]nc2ncc(-c3ccnn3C)nc12	?	0	0	0	0
Oc1ccccc1CN1CCNc2cnc(OCc3cccnc3)cc2C1	0	100µM	0	?	0
CCC1Oc2ccc(NC(=O)Cc3ccc(F)cc3)cc2CN(Cc2ccccc2F)C1=O (centres undefined)	?	44.7µM	0	0	0
Cc1ccccc1C(=O)N1CCC(N2C(=O)c3c(c(C)nn3-c3ccccc3)C2C)CC1 (centres undefined)	?	45µM	-	-	-
CCNC(=O)N1CCCCC1c1nc(CCOCC2CCCC2)no1 (centres undefined)	0	0	-	-	?
CCOC(=O)CN1C(=O)CCN(C(=O)OCc2ccccc2)CC(OC)c2ccccc21 (centres undefined)	?	0	-	-	0
Cc1ccccc1-c1nc(N2CCOCC2)cc2c1CN(Cc1ccccc1)C2=O	25µM	50µM	0	0	0
O=c1[nH]c(N2CCc3ccccc3C2)nc2c1CCN(Cc1cccs1)CC2	0	0	0	0	0
Cn1nccc1C(=O)N1CCC2(CC1)OC(=O)N(Cc1ccccc1)C2(C)c1cccnc1 (centres undefined)	28µM	0	0	0	0
Clc1ccccc1C1(c2ccnc(C3CCCC3)n2)CCNCC1	32µM	?	0	0	0
CC(C)(C)CNc1cc(Cl)nc2ccnn12	0	?	0	0	0
NC(=O)[C@@H]1CN(Cc2ccccn2)C[C@H]1COc1ccccc1	?	0	0	0	?
O=C(Cn1c(=O)oc2ccccc21)N1CCCC(Cc2noc(-c3ccccc3)n2)C1 (centres undefined)	0	?	39.8µM	0	0
CN1c2cc(C(=O)N3CCN(c4ccccc4)CC3)ccc2C(=O)N2CCCCCC21 (centres undefined)	?	?	0	0	0
CCOC(=O)C1CCN(C(=O)C2COC3(CCCCC3)N2C(=O)c2ccc(CC)cc2)CC1 (centres undefined)	0	0	0	0	0
O=C(COc1ccc2nncn2n1)N1CCOCC(O)(CN2CCCC2)C1 (centres undefined)	0	0	0	0	0

Screens (PubChem BioAssay)
